# Bioassay records deposited in PubChem BioAssay by National Center for Advancing Translational Sciences (NCATS).
# LASV entry inh – inhibitors of Lassa virus binding or cell entry; Lassa virus pseudotype entry inhibition, cell reporter; Potency, µM (titrated, usually from 37.9 µM), for the others: at the highest dose activity change, negative = inhibition, hits mostly inhibitors; actives 1.2% (n = 300,000); calls by dose curve; tested in HEK293 cells; also: potency is read from the fitted curve at half-maximal effect; nearly all actives have a fitted effect of over 50% in size
# HCMV antiviral – human cytomegalovirus inhibition; activity change, negative = inhibition, % at 57.5 µM; AID 1259415; HFF cells, HCMV-luciferase reporter, 72 h; stronger effect = lower value; actives 4.5% (n = 410,000); in the data active = activity change below about -60%; inconclusive = no clear call, values can overlap the other calls; inactive = above about -39%
#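 Human foreskin fibroblasts infected with luciferase-reporter HCMV at MOI 1 PFU/cell, compounds at two doses. Luciferase measured 72 h post infection; normalized to buffer-only basal and Salinomycin (10uM) controls.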
# Marburg entry inh – inhibitors of Marburg virus binding or cell entry. actives 1.8% (n = 300,000). Marburg virus pseudotyped entry inhibition, cell reporter. AID 540276. Potency, µM (series often up to 37.8 µM), without a hit: at the top dose activity change, negative = inhibition, hits mostly inhibitors; calls by dose curve; tested in HEK293 cells; also: potency is read from the fitted curve at half-maximal effect
# FMDV antiviral – foot and mouth disease virus antiviral activity. FMDV antiviral cell-based qHTS. Potency, µM (top dose mostly 57.9 µM), without a hit: at the top dose activity change, negative = inhibition, actives largely listed as inhibitors. actives 1.2% (n = 410,000); calls by dose curve; tested in HEK293T cells; also: read-out not given here; potency is read from the fitted curve at half-maximal effect; nearly all actives have a fitted effect of over 45% in size
# Starred values were filed as active, the others as inactive; ? = inconclusive; / = no result given; + = active, no number; ! = not active in a repeat; [ ] = remark or other dose. The list is not random: actives were taken first. Their share in the collection is about 6.2%. % is scaled to controls: 0 for no effect and ±100 for the full control effect.
SMILES,LASV entry inh,HCMV antiviral,Marburg entry inh,FMDV antiviral
Nc1c(C(=O)NC2CC2)sc2nc3c(c(-c4ccco4)c12)CC/C3=C/c1ccco1,7%,/,4.5µM*,-20%
C[C@@H]1CC[C@H]2C(=O)O[C@H](COc3ccc(C(C)(C)C)cc3)CN2[C@@H]1c1ccc(Br)cc1,-27%[14.3 µM],/,?,/
CC1CCc2onc(C(=O)N3CCN(c4cccc(Cl)c4)CC3)c2C1 (stereo unspecified),?,-60*,/,-29%
O=C(Nc1ccc(S(=O)(=O)N2CCOCC2)cc1)c1cc(-c2ccccc2O)n[nH]1,/,?,/,0%
Cc1cccc(-n2c(/C=C/c3ccccc3O)nc3ccccc3c2=O)c1,?,-98*,/,?
Cc1ccc2nc(SCC(=O)NCC3Cc4cc(-c5ncccc5C)ccc4O3)[nH]c2c1 (stereo unspecified),/,/,/,-28%
O=C(O)CC1S/C(=N\N=C2CCCCCCC2)N(c2ccccc2)C1=O (stereo unspecified),12%,-104*,-12%[46.1 µM],-11%
CCOC(=O)C1CCN(C(=O)Cn2c(=O)cc(C)c3c(C)nn(C)c32)CC1,?,-10,/,?
Cc1cccc(/C=C/C(=O)c2ccc([N+](=O)[O-])o2)c1,/,-103*,/,25µM*
CCn1cnc2c(Nc3cccc(Cl)c3)nc(N[C@@H]3CCCC[C@H]3N)nc21,/,/,6.3µM*,/
Cc1ccc(N=c2oc3cc(O)ccc3cc2C(N)=O)cc1,?,-80*,?,-2%
Cc1cccc(Nc2nnc(SCC(=O)NC3CCCc4ccccc43)s2)c1C (stereo unspecified),?,-37,?,40µM*
CN1CCN(C(=O)c2ccc(-c3cccs3)s2)CC1,-7%[46.1 µM],-17,?,-4%
CN(CCOc1ccc(Cl)cc1)C(=O)c1cc(-c2ccco2)nc2ccccc12,?,-25,?,35µM*
COc1ccc(O[C@H]2C=C[C@@H](c3ccccc3)O[C@H]2COC(=O)CCC(C)=NOC[C@@H](O)COCc2ccco2)cc1,0%[14.3 µM],/,10%[14.2 µM],/
COc1ccc(CNC(=O)CSc2c3c(nc4ccc(Cl)cc24)CCCC3)cc1,4%[46.1 µM],-37,21%[46.1 µM],?
COc1ccccc1-c1noc2nc(OCc3ccc(F)cc3)ccc12,/,15,/,/
CCOc1ccccc1/C=C/c1onc(C)c1S(=O)(=O)N1CCC(C(=O)N(CC)CC)CC1,?,+!,/,-16%
Cc1ccc(NC(=O)CSc2nc3ccccc3nc2N2CCOCC2)c(C)c1,/,-71*,/,-6%
CCOC(=O)CCN1C(=O)[C@H]2[C@H]3[C@H](O)[C@H](O)C/C(=N\NC(=O)OCc4ccc(OC)cc4)[C@H]3CC[C@H]2C1=O,/,/,22%[14.2 µM],/
COC(=O)C1CCN(S(=O)(=O)c2ccc(N3CCCCS3(=O)=O)cc2)CC1,?,-13,/,-25%
CC(=O)Nc1ccc(S(=O)(=O)Nc2cc(-c3cn4ccccc4n3)ccc2C)cc1,?,19,4%[46.1 µM],6%
O=C1/C(=C/c2ccc(Br)cc2)Oc2cc(O)ccc21,20%[46.1 µM],0,?,13%
O=C(NCCc1ccc(Cl)cc1)C1CCC(CNc2nc(=S)[nH]c3ccccc23)CC1 (stereo unspecified),-15%,-82*,?,-10%
CN1CCc2nc(NC(=O)COc3ccc4ccccc4c3)sc2C1,?,-82*,?,-16%
SMILES,LASV entry inh,HCMV antiviral,Marburg entry inh,FMDV antiviral
CCCS(=O)(=O)NCc1c(C)ncc2c1CCN(C(=O)/C=C/c1ccccc1)C2,/,/,/,-9%
CCN(CC)c1cc(C)c2cc(NC(=O)/C=C/c3ccccc3Cl)ccc2n1,-18%[46.1 µM],-107*,-20%[46.1 µM],-16%
COc1ccccc1CC1(C)C(=O)Nc2c(Cl)cccc21 (stereo unspecified),/,-73*,/,-20%
CC(=O)Nc1ccc(S(=O)(=O)N2CCN(C(=O)N3CCCC3)CC2)cc1,/,-21,4%[46.1 µM],0%
Cc1ccc(CNC(=O)c2ccc3c(c2)NC(=O)C(CS(=O)(=O)Cc2cccc(C)c2)N3)cc1 (stereo unspecified),16%[46.1 µM],-27,/,-13%
O=[N+]([O-])c1cccnc1S(=O)(=O)c1ccccc1,?,-99*,?,22µM*
Cc1ccccc1NC(=O)CCn1nc(-c2ccc(Cl)cc2)c2ccccc2c1=O,?,-34,-24%[46.1 µM],-11%
CCCN1C(=O)c2ccccc2NC1c1ccc(Cl)c(Cl)c1 (stereo unspecified),/,-14,/,-5%
CC(=O)N1c2ccc(S(=O)(=O)NCC3CCC(C(=O)Nc4ccc(C)c(C)c4)CC3)cc2CC1C (stereo unspecified),7%[46.1 µM],-17,/,18µM*
CCCN(CCC)CCCNC(=S)Nc1ccc2nc(N3CCN(C)CC3)cc(C)c2c1,/,-36,/,-3%
COC(=O)c1ccccc1S(=O)(=O)Nc1ccc2cn[nH]c2c1,8%,61,-14%[46.1 µM],20%
CCCCOCC1CN(CCCC)S(=O)(=O)c2c(Oc3ccc(C)cc3)cccc2O1 (stereo unspecified),?,-3,/,/
COc1ccc(CCNC(=O)CCc2c(C)c3cc4c(C)coc4cc3oc2=O)cc1,36%[46.1 µM],-6,?,-28%
Cc1cc(Br)cn2c(Cc3ccccc3C(F)(F)F)c(-c3ccc(F)cc3)nc12,/,17,/,/
Cc1ccc(Sc2c(CO)c(-c3ccccc3)nn2C)cc1,?,-83*,?,?
COc1ccc2c3c([nH]c2c1)[C@@H](CO)N(C(=O)c1ccccc1)CC31CN(C(=O)CC2CC2)C1,/,5,/,/
COc1ccc(NC(=O)c2ccc(C)cc2Cl)c([N+](=O)[O-])c1,-1%,34,?,28%
O=C(NCc1ccc(F)cc1)c1cc(S(=O)(=O)N2CCCCC2)ccc1Cl,/,-102*,/,-9%
Cc1cccc(C)c1Nc1nnc(SCc2cn3cccc(C)c3n2)s1,/,-70*,1%,0%
COc1ccc(C#Cc2c(-c3ccccc3OC)oc3ccccc23)cc1,/,-10,/,/
CCCCNc1sc(S(=O)(=O)CC)nc1S(=O)(=O)c1ccc(C)cc1,-21%[46.1 µM],-11,1%[46.1 µM],14%
CCOc1ccc(CC(=O)Nc2c(C(=O)c3ccc(C)cc3)oc3ccccc23)cc1OCC,14%[46.1 µM],-63*,?,0%
COc1cc(Nc2ncc3c(C)nc(-c4cccc(Oc5ccccc5)c4)n3n2)cc(OC)c1OC,3.1µM*,/,/,/
Cc1c(C(=O)NCC2(N3CCOCC3)CCCC2)cnn1-c1nccc(-c2ccccc2F)n1,/,/,/,-2%
O=C(Cc1cccs1)NCCSc1c(-c2ccc(Cl)cc2)[nH]c2ccccc12,16µM*,?,?,22µM*
SMILES,LASV entry inh,HCMV antiviral,Marburg entry inh,FMDV antiviral
O=C(Nc1cccc(F)c1)N1CCCC2(CCN(C(=O)c3csnn3)CC2)C1,/,/,/,-8%
Nc1nc(Cl)cc(Sc2ccc3ccccc3c2)n1,10µM*,13,-25%,-16%
O=C(CCNC(=O)c1ccccc1Cl)Nc1nc(-c2ccc(F)cc2)cs1,?,-80*,-28%,?
O=C(CSc1nc2ccccc2nc1Cc1ccc(Cl)cc1)Nc1ccc2c(c1)OCO2,15%[46.1 µM],-21,/,-6%
CN(Cc1ccccc1)c1ncc(C=O)s1,-21%[46.1 µM],-63*,?,-7%
OC1CC2CCC(C1)N2CCCN1c2ccccc2Sc2ccc(Cl)cc21 (stereo unspecified),-14%[46.1 µM],-65*,?,-22%
O=C(CCS(=O)(=O)c1cc2c3c(c1)CCN3C(=O)CC2)NCc1ccc(F)cc1,-3%[46.1 µM],-13,/,5%
Cc1sc2ncn(CC(=O)NCCCC(=O)Nc3ccc(C(C)C)cc3)c(=O)c2c1C,?,-76*,?,-5%
